# From publication PMC5540273 (PLoS ONE, 2017)
# Experiments:
# Conditions in all cases: concentration: 1 μM, replicates: in singlicate; n = 1
# [1] = test system: T1, HASPIN
# T1 construct: gene GSG2
# [2] = test system: HCK
# [3] = test system: HIPK1
# [4] = test system: HIPK2
# [5] = test system: HIPK3
# [6] = test system: HIPK4
# [7] = test system: HPK1
# [8] = test system: HUNK
# [9] = test system: ICK
# [10] = test system: IGF1R
# 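Further: KINOMEscan kinase panel screen.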
SMILES,%Inh [1] [%],%Inh [2] [%],%Inh [3] [%],%Inh [4] [%],%Inh [5] [%],%Inh [6] [%],%Inh [7] [%],%Inh [8] [%],%Inh [9] [%],%Inh [10] [%]
CCn1c(-c2nonc2N)nc2c(C#CC(C)(C)O)nc(OC[C@H](N)c3ccccc3)cc21 [GSK943949],22,0,21,0,14,0,30,3,0,0
c1ccc(-c2n[nH]cc2Nc2ccnc3ccccc23)nc1 [GW694077],100,0,92.7,98.6,98.3,47,32,0,0,2
O=C(Nc1cccc(-c2nn3ccccc3c2-c2ccnc(Nc3cccc(C(F)(F)F)c3)n2)c1)c1c(F)cccc1F [GSK292658],0,96.9,0,0,0,0,21,0,0,0
CC(C)c1nc(-c2cccc(NS(=O)(=O)c3c(F)cccc3F)c2F)c(-c2ccnc(Nc3ccc(N4CCOCC4)nc3)n2)s1 [GSK2008607],0,99.5,91.1,92.3,94.5,94.7,88,0,77,8
Clc1ccc(-c2nn3ncccc3c2-c2ccnc(Nc3ccc4c(c3)OCCO4)n2)cc1 [GW829116],0,54,14,0,0,0,0,50,0,0
Cl.Cl.NCC(NC(=O)c1cc(-c2ccccc2)c(-c2ccnc3[nH]ccc23)s1)c1ccccc1 (stereo not shown) [GSK1321561],90.3,0,18,28,47,50,68,11,3,0
Cl.c1ccc(-c2ccc3c(Nc4ccc5[nH]ncc5c4)ccnc3c2)nc1 [GW440137],6,16,62,47,51,0,23,9,0,12
Cc1ccc(C)c(NC(=O)NC2CCN(c3ccnc(Nc4ccc(F)cc4)n3)C2)c1 (stereo not shown) [GSK1379720],44,0,0,10,0,0,45,0,0,25
NCCCC(NC(=O)c1cc(Br)c(-c2ccnc3[nH]ccc23)s1)c1ccccc1.O=C(O)C(F)(F)F.O=C(O)C(F)(F)F (stereo not shown) [GSK1287544],95.7,0,39,14,62,82,62,0,23,2
CSc1cccc2c(-c3ccncn3)c(-c3ccc(F)cc3)nn12 [GW514786],17,0,9,0,10,32,21,8,0,19
O=C(O)C(F)(F)F.O=C(O)C(F)(F)F.O=c1[nH]ccc2nc(N[C@@H]3CCCNC3)nc(Nc3ccc(S(=O)(=O)N4CCOCC4)cc3)c12 [GSK2177277],81,92.6,83,92.9,97.2,54,98.2,0,88,90.8
COc1ccc(-c2coc3ccc(-c4nnc(SCc5ccc(OC)c(C(F)(F)F)c5)o4)cc23)cc1,0,38,12,17,14,0,4,0,7,12
COc1cccc(-c2ccc3c(NC(=O)C4CC4)n[nH]c3n2)c1 [SB-710903],32,0,0,0,41,10,41,1,23,17
COc1ccc(CNC(=O)NC2CCN(c3ccnc(Nc4ccc(F)cc4)n3)CC2)cc1 [GSK1379788],6,0,0,0,9,0,37,14,0,0
COc1cc(Nc2nccc(N3CCC(NC(=O)Nc4cccc(C(C)=O)c4)C3)n2)cc(OC)c1OC (stereo not shown) [GSK1379753],0,0,0,0,3,0,55,0,11,0
CCc1ccc(-c2ccc3c(c2)-c2c(cnn2C)S(=O)(=O)N3C)cc1,0,0,0,0,11,8,17,0,4,4
FC(F)(F)c1ccc(/C=C/c2cncnc2Nc2ccc3[nH]c(Cc4ccccc4)nc3c2)cc1 [GW709199],12,14,21,0,0,13,12,55,0,0
O=c1[nH]cc(-c2ccc(N3CCOCC3)cc2)c2sc(-c3cn[nH]c3)cc12 [GSK2276055],79,0,97.3,97.5,99,47,26,11,31,0
COc1ccc(Nc2nccc(NCCNC(=O)c3cc4ccccc4s3)n2)cc1 [GSK1379896],0,15,0,0,22,0,44,13,0,0
COc1cccc(C2=C(Nc3ccc(Cl)c(C(=O)O)c3)C(=O)NC2=O)c1 [SB-390769],0,0,7,0,11,0,55,0,10,26
COc1cc2c(cc1OCCN1CCNCC1)ncc1c3ccc(C#N)cc3[nH]c21,93.5,3,95.2,99.8,91.9,54,0,0,48,0
CC(=O)N1CCN(c2ccc(Nc3nccc(-c4sc(C(C)C)nc4-c4cccc(NS(=O)(=O)c5cccc(Cl)c5)c4)n3)cn2)CC1 [GSK1660437],0,83,40,5,35,82,36,0,0,0

SMILES,%Inh [1] [%],%Inh [2] [%],%Inh [3] [%],%Inh [4] [%],%Inh [5] [%],%Inh [6] [%],%Inh [7] [%],%Inh [8] [%],%Inh [9] [%],%Inh [10] [%]
Cn1cc(-c2ccc3c(c2)CCN3C(=O)Cc2cccc(F)c2)c2c(N)ncnc21 [GSK2603358],0,13,0,0,8,0,57,13,0,23
c1ccc(-c2cnc3nccnn23)cc1 [AH20685],0,0,0,0,0,0,37,0,0,31
CCn1c(-c2nonc2N)nc2c(C#CC(C)(C)O)ncc(OCCCCN)c21.O=C(O)C(F)(F)F.O=C(O)C(F)(F)F [GSK507274],0,0,47,57,100,0,49,0,11,12
O=C(Nc1n[nH]c2cc(-c3ccoc3)ccc12)C1CC1 [SB-738481],27,0,57,65,58,46,7,0,94.8,0
Nc1ncnc2c1nc(-c1ccccc1)n2-c1ccccc1 [SKF-97293],38,27,7,16,35,9,21,0,19,12
COCCOCCOc1cc2ncc3c4ccc(C#N)cc4[nH]c3c2cc1OC,18,4,90.3,87,87,32,7,0,41,2
Nc1ncc(-c2cccnc2)c2scc(-c3ccc4c(c3)CCN4C(=O)Cc3ccccc3)c12 [GSK683281],0,25,20,0,35,0,63,34,8,0
COc1ccc(Nc2nccc(N3CCC(NC(=O)Nc4cccc(OC)c4)C3)n2)cc1 (stereo not shown) [GSK1379742],10,0,0,28,19,0,56,24,0,0
COc1cccc(NC(=O)NC2CCN(c3ccnc(Nc4cc(OC)c(OC)c(OC)c4)n3)C2)c1 (stereo not shown) [GSK1379763],0,0,0,0,85,0,76,0,18,0
O=C(NC1CCN(c2ccnc(Nc3ccc(F)cc3)n2)C1)c1cc2ccccc2s1 (stereo not shown) [GSK1379716],12,0,0,0,8,0,54,10,0,13
C[C@@H](Oc1cc(-n2cnc3cc(-c4ccnc(NCCS(C)(=O)=O)c4)ccc32)sc1C(N)=O)c1ccccc1Cl [GSK907232],26,34,0,0,7,20,87,0,19,0
O=C(Nc1cccc(-c2nn3ccccc3c2-c2ccnc(Nc3cccc(F)c3)n2)c1)c1c(F)ccc(F)c1Cl [GSK357952],0,99.1,0,13,1,51,13,0,3,17
COc1cc(Nc2nccc(-c3c(-c4cccc(NC(=O)c5c(F)cccc5F)c4)nn4ccccc34)n2)cc(OC)c1OC [GSK323521],0,0,12,0,16,14,50,24,0,32
Cl.Cl.NCC(NCc1ccc(-c2ccnc3[nH]ccc23)s1)c1ccccc1 (stereo not shown) [GSK1321565],99.8,0,53,55,71,49,66,0,0,0
C[C@@H]1CC[C@@H](C(=O)Nc2ccccc2)CN1c1cc(-c2ccc3c(N)n[nH]c3c2)nc(N)n1 [GSK2286062],5,0,0,0,0,25,36,11,0,23
COC(=O)Nc1nc2ccc(Oc3ccc(NC(=O)Nc4cc(C(F)(F)F)ccc4F)cc3)cc2n1C.Cl [GW692089],50,0,0,3,0,69,0,12,0,0
COc1cc(Nc2nccc(N3CCC(NC(=O)c4cc5ccccc5s4)C3)n2)cc(OC)c1OC (stereo not shown) [GSK1379760],19,0,9,0,0,9,90,0,0,13
CN(c1ccc(NC(=O)Nc2cc(C(F)(F)F)ccc2F)cc1)c1ccnc(Nc2ccc(S(N)(=O)=O)cc2)n1 [GW809893],2,98.3,59,64,84,99.1,99.4,15,21,0
Fc1ccc(-c2ncn(C3CCNCC3)c2-c2ccnc(Oc3ccc(-c4ccccc4)cc3)n2)cc1 [SB-245391],24,31,5,0,31,27,29,38,25,48
Cl.NC(=O)c1cccc(Nc2nccc(Nc3ccc(Oc4c(Cl)cccc4Cl)c(Cl)c3)n2)c1 [GW659009],0,77,0,11,2,4,0,0,0,0
O=C(Nc1n[nH]c2nc(-c3ccc(O)cc3)ccc12)C1CC1 [SB-710363],36,35,94.4,91.8,90.5,21,17,0,98.5,0
CC(=O)Nc1nc2cnc(Nc3cc(NC(=O)c4cccc(C5(C#N)CC5)c4Cl)ccc3C)nc2s1,0,53,27,0,0,6,1,12,0,0

SMILES,%Inh [1] [%],%Inh [2] [%],%Inh [3] [%],%Inh [4] [%],%Inh [5] [%],%Inh [6] [%],%Inh [7] [%],%Inh [8] [%],%Inh [9] [%],%Inh [10] [%]
Nc1n[nH]c2cnc(-c3ccccc3)cc12 [SB-642124],68,0,64,78,88,7,58,0,26,0
Cc1ccc(C(=O)N2CC[C@@H](O)C2)cc1-n1c(C)cc(OCc2ccc(F)cc2F)c(Br)c1=O,0,66,11,0,0,0,0,0,0,0
COc1cc(Nc2nccc(-c3c(-c4cccc(NC(=O)c5c(F)cccc5F)c4)nn4ncccc34)n2)cc(OC)c1OC [GSK327238],0,96.6,0,0,18,29,82,12,4,95.8
Cc1ccc(S(=O)(=O)Nc2ccc(Nc3nccc(Nc4cccc5[nH]ncc45)n3)cc2)cc1 [GSK581271],0,0,0,0,1,0,23,2,0,10
CN(C)S(=O)(=O)c1cc(-c2ccc3nccc(-c4cccc(S(N)(=O)=O)c4)c3c2)cnc1N [GSK1669921],71,0,49,36,44,48,41,0,44,0
O=C(Nc1cccc(Oc2ccc3nc(NC(=O)C4CC4)cn3n2)c1)c1ccccc1C(F)(F)F,0,69,28,0,0,1,10,0,0,0
CN1CCN(CCCNc2nccc(-c3c(-c4ccc(F)cc4)nn4cc(C(F)(F)F)ccc34)n2)CC1 [GW621581],0,14,0,2,0,0,30,0,0,0
CC(C)(C)c1ccc2nccc(Nc3cccc(O)c3)c2c1 [GW856795],27,60,18,50,0,0,37,0,24,0
c1ccc(Oc2ccc(Nc3ccnc4cc(-c5ccc(CNCCN6CCOCC6)o5)ccc34)cc2)nc1 [GW567145],43,76,0,0,10,0,15,12,0,0
Cc1ccc(C(=O)Nc2ccc(Nc3ccnc4cc(-c5nccs5)ccc34)cc2O)cc1.Cl [GW494702],82,93.4,0,37,1,0,1,30,28,0
Nc1ncc(-c2ccc3nccc(-c4ccncc4)c3c2)cc1S(=O)(=O)N1CCOCC1 [GSK1627798],50,0,37,15,25,76,49,0,36,35
CCS(=O)(=O)c1ccc(OC)c(Nc2nccc(-c3c(-c4cccc(NC(=O)c5c(F)cccc5F)c4)nn4ncccc34)n2)c1 [GSK326180],0,77,0,0,1,0,25,22,21,57
COc1cc(Nc2ncc3c(C)nc(-c4cc5ccccc5[nH]4)n3n2)cc(OC)c1OC [GW869516],0,16,79,0,0,17,2,0,0,0
Cn1cc(-c2ccc3c(c2)CCN3C(=O)Cc2cccc(Cl)c2)c2c(N)ncnc21 [GSK2606590],2,0,13,0,13,0,47,4,0,0
CN1CCN(Cc2cccc(-c3ccc4c(Nc5ccc(Oc6ccccc6)cc5)ccnc4c3)c2)CC1 [GW578342],17,95.1,0,2,0,0,25,11,0,5
Oc1cc(Nc2ccnc3cc(I)ccc23)ccc1F [GW552771],28,76,42,59,20,10,37,2,0,0
O=C(Nc1ccccc1F)NC1CCN(c2ccnc(Nc3ccc(F)cc3)n2)CC1 [GSK1379800],9,0,0,0,16,0,34,6,3,10
COC(=O)Nc1nc2cc(Oc3ccc(NC(=O)Nc4cc(C(F)(F)F)ccc4F)cn3)ccc2[nH]1.Cl.Cl [GW681170],47,15,0,0,0,91.6,16,7,0,12
Cc1cccc(NC(=O)Nc2ccc(Oc3ncnc4ccn(C)c34)cc2)c1,0,25,24,0,0,52,31,4,0,0
Cl.Cl.NCC(C(=O)Nc1cc(Br)c(-c2ccnc3[nH]ccc23)s1)c1ccccc1 (stereo not shown) [GSK1269851],97.6,29,48,0,55,81,41,0,33,16
